# Compound activity from PubChem BioAssay.
# Compounds with a hit are over-represented: about 4.8% of the library has one in this group of screens.
# Calb FLC = C. albicans growth inhibition with fluconazole, primary screen, CaCi-2 strain, Alamar Blue fluorescence; C. albicans CaCi-2 (fluconazole-resistant clinical isolate) + fluconazole, 48 h; growth inhibition, % (concentration not given with the values); hit rate 0.57% among 300,000; AID 1979, 2009;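 active means growth inhibition above about 58% in most replicates, limit read from the data, passing the limit was not always enough; inconclusive means exactly half the replicates above a set limit; inactive means most replicates below a set limit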;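 further: all wells also contain fluconazole at 8 µg/ml as a sub-toxic cotreatment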
# Beta apoptosis = inhibitors of cytokine-induced beta cell apoptosis, primary screen, luminescence | INS-1E cytokine-induced death, ATP luminescence, 48 h; percent of positive-control rescue, neutral wells zero | hit rate 0.8% among 300,000 | protection from apoptosis, % (concentration not given with the values);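 active means Every replicate reaches about 75%, or at least half do and their mean reaches it too, limit read from the data; inconclusive means At least half of replicates reach the limit but their mean does not; inactive means Under half of replicates reach the limit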;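 further: higher means more ATP so stronger rescue from cytokine killing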
# CSC inhib = cancer stem cell viability inhibitors, primary screen, luminescence; cancer stem cell-like cells viability; inhibition, % at 7.5 µM; hit rate 1.1% among 300,000; in the data active means inhibition above about 75%; inconclusive means no clear call, values can overlap the other calls; tested in HMLE shEcad cells
# Mdm2 MdmX PPI = inhibitors of human Mdm2-MdmX association, primary screen, cell-based, luminescence, split luciferase, SaOS-2, uHTS. inhibition, % at 8 µM. SaOS-2 split-luciferase Mdm2/MdmX complementation. hit rate 3% among 330,000. Protein Mdm4 (Homo sapiens) + E3 ubiquitin-protein ligase Mdm2 (Homo sapiens), …;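 active means inhibition of at least 50% at 8 µM in the primary screen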
# Target sequence (O15151 whole entry, looked up): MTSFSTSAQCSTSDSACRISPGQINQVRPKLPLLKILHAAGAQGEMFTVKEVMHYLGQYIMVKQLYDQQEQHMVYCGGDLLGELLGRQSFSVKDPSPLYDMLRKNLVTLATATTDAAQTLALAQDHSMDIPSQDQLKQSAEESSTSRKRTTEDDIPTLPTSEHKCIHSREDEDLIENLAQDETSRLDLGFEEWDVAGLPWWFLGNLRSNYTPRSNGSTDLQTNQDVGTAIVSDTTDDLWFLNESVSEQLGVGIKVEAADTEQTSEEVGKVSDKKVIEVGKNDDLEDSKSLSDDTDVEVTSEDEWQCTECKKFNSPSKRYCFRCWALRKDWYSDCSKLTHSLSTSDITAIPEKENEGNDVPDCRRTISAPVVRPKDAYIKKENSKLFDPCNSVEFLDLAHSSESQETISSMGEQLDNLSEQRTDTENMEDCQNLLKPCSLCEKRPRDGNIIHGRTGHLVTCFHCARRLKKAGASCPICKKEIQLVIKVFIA
# Target sequence (Q00987 whole entry, looked up): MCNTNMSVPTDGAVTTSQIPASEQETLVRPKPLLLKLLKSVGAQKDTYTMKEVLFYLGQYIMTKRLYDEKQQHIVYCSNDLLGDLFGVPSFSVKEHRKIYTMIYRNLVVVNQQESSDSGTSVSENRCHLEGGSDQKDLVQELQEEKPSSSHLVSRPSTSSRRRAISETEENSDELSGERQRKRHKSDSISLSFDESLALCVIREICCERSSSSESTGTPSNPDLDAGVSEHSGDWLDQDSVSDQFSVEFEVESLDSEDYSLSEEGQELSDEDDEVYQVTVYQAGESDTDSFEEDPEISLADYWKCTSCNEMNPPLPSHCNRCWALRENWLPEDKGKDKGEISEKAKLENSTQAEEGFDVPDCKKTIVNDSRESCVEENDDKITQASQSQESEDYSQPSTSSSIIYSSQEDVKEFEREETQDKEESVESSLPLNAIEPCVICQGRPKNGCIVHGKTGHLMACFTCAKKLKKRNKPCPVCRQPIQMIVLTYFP
# MPTP inh = mitochondrial permeability transition pore inhibitors, primary screen, biochemical, isolated mouse mitochondria, absorbance; hit rate 1.4% among 360,000; inhibition, % at 10 µM; Ca2+ swelling absorbance, 30 min;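 active means inhibition of 50% or more, scaled per plate between neutral and stimulator controls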
# Mdm2-MdmX conf = Mdm2-MdmX complex disruptors, retested hits, confirmation, luminescence, single concentration | shares compounds with Mdm2 MdmX PPI | Mdm2-MdmX binding, luminescent assay | inhibition, % at 8 µM | hit rate 55% among 10,000; in the data active means inhibition above about 40%
# FLuc counter = full-length luciferase signal inhibition, confirmation, counter-screen for Mdm2/MdmX interaction inhibitor project, cell-based, single concentration, SaOS-2 | SaOS-2 full-length luciferase counterscreen, luminescence | hit rate 77% among 6,200 | AID 504607, 2011 | shares compounds with Mdm2 MdmX PPI | inhibition, % at 8 µM;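 active means mean inhibition at 8 µM reaching about 37%, which flags the compound as non-specific, limit read from the data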;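 further: p53-null SaOS-2 cells with luciferase driven by a doxycycline-inducible promoter; compound on cells about two nights before reading with doxycycline added after day one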
# Hits are given with their value; . = inactive; ? = inconclusive; / = not tested or not shown.
SMILES,Calb FLC,Beta apoptosis,CSC inhib,Mdm2 MdmX PPI,MPTP inh,Mdm2-MdmX conf,others
COc1cc(-c2cc(C(=O)Nc3cccc(C(C)=O)c3)c3ccccc3n2)cc(OC)c1OC,.,/,.,61,.,.,FLuc counter=82
Cc1c(C(=O)NCc2cccnc2)oc2ccc(S(=O)(=O)N3CC(C)CC(C)C3)cc12 (configuration not stated),.,.,.,.,.,/,
CCCCNC(=O)C1(C)CCN1Cc1cc(C)ccc1C (configuration not stated),/,/,/,/,.,/,
COc1ccc(C(C)(NC(C)=O)c2nc(/C=C/c3ccccc3)cs2)cc1 (configuration not stated),/,/,/,/,.,/,
Cc1sc2nc(SCC(=O)C(C)(C)C)n(Cc3ccco3)c(=O)c2c1C,.,.,.,.,.,/,
CCOC(=O)C1=CC[C@@H](c2cccc(Br)c2)N(S(=O)(=O)c2ccc(F)cc2)[C@H]1c1cccc(Cl)c1,/,/,/,/,.,/,
CO[C@H]1CN(C)C(=O)c2ccc(NC(=O)c3ccc4c(c3)OCO4)cc2OC[C@H](C)N(CC2CC2)C[C@@H]1C,/,/,/,/,.,/,
O=C(Nc1ccccc1)/C(=C/c1ccc([N+](=O)[O-])cc1)NC(=O)c1ccco1,.,/,.,67,.,.,
COc1ccc(C2c3[nH]c4ccccc4c3C[C@H]3C(=O)N(c4ccccc4C(=O)N4CCC[C@H]4C(=O)O)C(=O)N23)cc1 (some centres not stated),.,/,.,.,.,/,
Cc1c(C=Nc2ccc(S(=O)(=O)N(C)C)cc2)c(O)[nH]c(=O)c1C#N,.,.,.,.,.,/,
C/C(=N\NC(=O)c1cccc(F)c1)c1ccc(Br)s1,.,.,.,72,.,49,FLuc counter=44
NS(=O)(=O)c1ccc(NC(=S)NC2CCCCC2)cc1,.,.,/,.,.,/,
COCCNc1nc2c(S(=O)(=O)c3cc(C)ccc3C)nnn2c2ccccc12,.,.,.,.,.,/,
COc1ccc(S(=O)(=O)N2CCC(C(=O)N[C@@H](C)C(=O)NCc3ccco3)CC2)cc1,/,/,/,/,.,/,
O=S1(=O)CC=C(CSC(=S)NC2CCS(=O)(=O)C2)C1 (configuration not stated),.,.,.,.,.,/,
O=C(OCC(=O)N1CCN(c2ccccc2)CC1)c1cc(F)c(F)cc1Cl,/,/,/,/,.,/,
O=C(OCc1ccc(Br)cc1)c1cc([N+](=O)[O-])ccc1N1CCOCC1,/,/,/,/,.,/,
COC(=O)C[C@H]1C=C[C@@H](NC(=O)c2ccncc2)[C@@H](CO)O1,/,/,/,/,.,/,
COc1ccc(-n2nc(C(=O)NCC(=O)Nc3cc(OC)c(OC)c(OC)c3)c3ccccc3c2=O)cc1Cl,.,.,.,70,.,73,FLuc counter=81
O=C(NNc1nc(-c2ccccc2)cs1)c1ccc(F)cc1,.,.,.,53.8,.,.,
CN(C)CCCNC(=O)/C(=C\c1ccc(-c2ccc(Br)cc2)o1)NC(=O)c1ccccc1,.,.,.,100,.,52,FLuc counter=.
CNC(=S)Nc1ccc(Cc2ccncc2)cc1,.,.,.,.,.,/,
COc1ccc(C(=O)O/N=C(\N)Cc2ccc(Cl)c(Cl)c2)cc1OC,.,.,.,101,.,100,FLuc counter=.
O=C(NCCN1CCC(n2c(=O)[nH]c3ccccc32)CC1)C(c1ccccc1)c1ccccc1,/,/,/,/,.,/,
Cc1cc(OCC(=O)OC(C)C(=O)Nc2ccc(N3CCOCC3)cc2)ccc1Cl (configuration not stated),/,.,.,.,.,/,
COc1cc(NC(=O)c2cccc(C)c2)ccc1NC(=O)c1cc2ccccc2o1,.,.,.,66.9,.,.,FLuc counter=80.6
CC(=O)n1cc([C@H]2C=C(C(=O)Nc3ccccc3)O[C@@H](OCc3ccc(CO)cc3)C2)c2ccccc21,.,.,.,73,.,.,FLuc counter=71
NS(=O)(=O)c1ccc(CCNC(=O)c2ccc(C#CC3(O)CCCCC3)cc2)cc1,.,.,.,70,.,68,FLuc counter=72
COc1ccc(N=C2S/C(=C\c3ccc(N4CCOCC4)o3)C(=O)N2CCc2c[nH]c3ccccc23)cc1,.,105,.,95,.,99,FLuc counter=.
